In the library only some 3.5% were active in any assay of this set; here they are far more common.
M1 antag: blocks human M1 muscarinic receptor. P11229. CHO-K1 hM1, Fluo-8 calcium fluorescence, ACh EC80 antagonist. inhibition, % at 3 µM. 1.3% of 360,000 active. AID 588852;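 active = percent inhibition above its own plate's cutoff, namely the mean of that plate's compound wells plus 3 SD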;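 note: peak over basal fluorescence ratio during 140 s after agonist addition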
Target sequence (P11229 whole entry, looked up): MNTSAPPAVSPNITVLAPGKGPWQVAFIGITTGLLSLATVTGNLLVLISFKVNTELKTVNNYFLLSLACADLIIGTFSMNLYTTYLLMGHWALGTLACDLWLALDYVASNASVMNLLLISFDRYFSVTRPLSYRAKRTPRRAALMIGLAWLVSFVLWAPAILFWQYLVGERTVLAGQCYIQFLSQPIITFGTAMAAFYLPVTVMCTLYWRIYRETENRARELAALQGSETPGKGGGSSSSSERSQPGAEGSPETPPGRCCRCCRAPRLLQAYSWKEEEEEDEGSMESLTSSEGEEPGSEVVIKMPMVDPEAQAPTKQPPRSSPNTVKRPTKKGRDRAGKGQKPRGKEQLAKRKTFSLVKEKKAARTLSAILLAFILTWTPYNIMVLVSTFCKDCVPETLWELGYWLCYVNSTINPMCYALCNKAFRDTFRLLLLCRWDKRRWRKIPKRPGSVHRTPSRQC
Myeloid diff 2: promotes myeloid progenitor differentiation | ER-HoxA9 myeloid progenitors, lysozyme-GFP differentiation, flow cytometry | AID 624256 | calls only at 10 µM | 1% of 360,000 active;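 active = normalized GFP-positive differentiation at or above the plate's own cutoff, the solvent-only control mean plus 3 SD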;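 note: cells exposed to compound for four days before flow analysis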
ATG4B inhibitor: inhibitors of human ATG4B cysteine protease. Q9Y4P1. ATG4B cleavage of LC3-PLA2, NBD-HPC fluorescence, 1 h. inhibition, % at 8.33 µM. 0.51% of 340,000 active. AID 504462; in the data active = inhibition above about 40%
M1 PAM: potentiates human M1 receptor response to acetylcholine. P11229. CHO-K1 hM1, Fluo-8 calcium fluorescence, ACh EC20; 0% = ACh EC20, 100% = maximal ACh. activation, % at 3 µM. 0.088% of 360,000 active; in the data active = activation above about 19%, passing the limit was not always enough
SKN-1 inh: inhibitors of C. elegans SKN-1 | C. elegans VP596 Pgst-4::GFP/RFP ratio, acrylamide-induced, 24 h | inhibition, % at 21.8 µM | 0.49% of 360,000 active;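 active = interference check ratio from 0.5 to 1.5 plus GFP to RFP signal ratio inhibition reaching or exceeding a fixed threshold, cut at about 30% in these data, passing the limit was not always enough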
M1 ag: agonists of human M1 muscarinic receptor; CHO-K1 hM1, Fluo-8 calcium fluorescence, agonist mode; 0% DMSO, 100% acetylcholine EC100; activation, % at 3 µM; 0.33% of 360,000 active;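 active = activation above the run's mean compound activation plus 3 SD, cut at about 16% in these data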;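 note: peak over basal fluorescence ratio within a 140 s kinetic read after compound addition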
Large screens that a line does not name were inactive; ! = a repeat was not active.

O=C(c1ccc(S(=O)(=O)NCc2ccco2)cc1)N1CCN(Cc2ccccc2F)CC1	none
Cn1ccnc1C1CCCCN1Cc1nc(Cc2cccc(C(F)(F)F)c2)no1 (stereo not given)	M1 antag 54
O=C(OCCOc1ccccc1F)c1cccc(S(=O)(=O)N2CCOCC2)c1	Myeloid diff 2 active
Cc1sc2ncnc(NCC(O)c3ccc([N+](=O)[O-])cc3)c2c1C (stereo not given)	M1 antag 34, Myeloid diff 2 inconclusive
CC12CCC(=O)C=C1CCC1C2CCC2(C)C(c3csc(N)n3)CCC12 (stereo not given)	M1 antag 79
CCC(C)Sc1cccc(-c2nc3cc(C)ccn3c2NC2CCCCC2)c1 (stereo not given)	Myeloid diff 2 active!
COc1ccccc1OCC(O)Cn1c(=N)n(CCN2CCCCC2)c2ccccc21 (stereo not given)	M1 antag 19.1
Cc1ccc(CNC(=O)CO/N=C/c2ccc(C(C)(C)C)cc2)cc1	none
CC1CCCN(c2ccc(C(=O)OCn3nnc4ccccc4c3=O)cc2[N+](=O)[O-])C1 (stereo not given)	none
CCOc1ccccc1N1CCN(C(=O)c2cc(-c3cc(OC)ccc3OC)nc3ccccc23)CC1	M1 antag 33
Cc1cc(N2CCN(c3cccc(C(F)(F)F)c3)CC2)n2nc(C)nc2n1	M1 PAM 30.9
CC(=O)c1ccc(N2CCN(CC(O)COC(c3ccccc3)c3ccccc3C)CC2)cc1 (stereo not given)	M1 antag 101
CC(=O)c1ccc[n+](CC(=O)NC(C)c2ccccc2)c1 (stereo not given)	none
Brc1ccc(C2=CC(c3cccs3)n3ncnc3N2)cc1 (stereo not given)	Myeloid diff 2 active, M1 ag 28
Cc1cc(C)c(S(=O)(=O)NCc2cccs2)cc1C	none
Nc1ccn(CC(=O)N[C@H](CO)Cc2c[nH]c3ccccc23)c(=O)n1	none
NC(=O)c1sc2nc(-c3ccccc3)ccc2c1N	Myeloid diff 2 active
COc1ccc(C(=O)NC(=S)Nc2cc(C)ccn2)cc1[N+](=O)[O-]	none
Cc1cc(/C=C2/SC(=O)NC2=O)c(C)n1-c1ccc(N2CCOCC2)cc1	M1 ag 20
CN(C)CC/C=C1/c2cc(F)ccc2Sc2ccc(Cl)cc21	M1 antag 99
CCN1CCN(Cc2ccc(NC(=O)CC3Oc4ccc(C)cc4NC3=O)cc2)CC1 (stereo not given)	M1 antag 40
COc1ccc(NC(=O)C[C@H]2C(=O)N(Cc3ccccc3)C[C@@H]2CSC)cc1	none (no result: ATG4B inhibitor)
c1cc2nc(C34CC5CC(CC(C5)C3)C4)[nH]c2cn1	Myeloid diff 2 active
COc1cc(OC)cc(-c2n[nH]c(=S)n2-c2ccc3c(c2)OCCO3)c1	M1 antag 25.7
COc1cccc(C2c3c(-c4ccccc4O)n[nH]c3C(=O)N2Cc2ccco2)c1 (stereo not given)	none
Cc1cnccc1CN(C)Cc1nc(Cc2ccccc2Cl)no1	none
CC(CN1CCCCC1)OC(=O)c1cccc(F)c1 (stereo not given)	none
COC(=O)c1nnn(-c2nonc2N)c1COc1ccc(C=O)cc1OC	none
CCCCOC(=O)CSc1nnc(N)s1	none
Cc1cc(/C=C2\NC(=S)N(C)C2=O)ccc1N1CCCC1	M1 antag 59.2, Myeloid diff 2 active, M1 ag 54.8
C[C@@H]1CN[C@H](CCO)/C1=C\c1ccccc1	none
Cc1nnc(N2CCC(C(=O)NC3CCC(C)CC3)CC2)c2nn(-c3ccc(Cl)cc3)c(C)c12 (stereo not given)	Myeloid diff 2 inconclusive
Cc1ccc(C2NC(=O)c3ccccc3N2)c(C)c1 (stereo not given)	none (no result: Myeloid diff 2)
CCOc1ccccc1Oc1cn[nH]c1-c1ccc(OCC(=O)NN)cc1O	Myeloid diff 2 active
CCCc1nc(SCC(=O)N2CCC(Cc3ccccc3)CC2)c2c(=O)n(C)c(=O)n(C)c2n1	Myeloid diff 2 active
O=C(Nc1cccc(C(F)(F)F)c1)Oc1ccc(Cl)c2cccnc12	M1 antag 42.2
CCN(CC)C(=O)Oc1ccc(Cl)c2cccnc12	none
Cc1nn2cc(-c3ccc(Cl)cc3)nc2s1	SKN-1 inh 45
CCCCn1nnnc1C(c1cc2ccccc2o1)N1CCN(C/C=C/c2ccccc2)CC1 (stereo not given)	M1 antag 55.6 (no result: ATG4B inhibitor)
Cc1cc(C)nc(NC(=NCc2ccc3c(c2)OCO3)NC(=O)Nc2ccccc2)n1	M1 antag 32
O=C(c1cccc(F)c1)N1CCC2(CC1)NCCc1[nH]cnc12	Myeloid diff 2 active
Cc1c(Br)c([N+](=O)[O-])nn1CCCC(=O)Nc1c(C)n(C)n(-c2ccccc2)c1=O	M1 antag 82
C=CCn1c(SCC(=O)NC2(C#N)CCCCC2)nnc1-c1ccncc1	none
COc1ccc2c(ccc[n+]2CC(=O)c2ccc(C)cc2)c1	none
CC(C)Nc1nnc(SCC(=O)Nc2ccc3c(c2)C(=O)c2ccccc2C3=O)s1	M1 antag 31
Cc1ccc(NC(=O)C(C)OC(=O)/C=C/c2ccccc2)cc1S(=O)(=O)N1CCOCC1 (stereo not given)	none
Cc1cc2ccccn2c1C(=S)NC(=O)c1ccccc1	none
O=C1CCCC2=C1C(c1ccc(Cl)cc1)N1C(=O)CCSC1=N2 (stereo not given)	none
N#Cc1cc2c(nc1SCc1ccncc1)CCC2	none
N#CC(C#N)=CNc1cccnc1	none
CSCc1c(C(=O)OCC(=O)c2ccc[nH]2)oc2ccccc12	ATG4B inhibitor 46.2
N#Cc1cc2c(nc1SCC(=O)Nc1sc3c(c1C#N)CCC3)CCCC2	none
Cc1cc(C)c2nc(N3C(=O)C(O)=C(C(=O)c4ccco4)C3c3cccc(O)c3)sc2c1 (stereo not given)	none
Cc1ccccc1N=C/C=C1/C=C(c2ccccc2)OC(C)(C)O1	none
CN(Cc1ccccc1O)CC1CCCN(CCc2ccc(Cl)cc2)C1 (stereo not given)	M1 antag 80.0
CCn1nc(C)c(/C=N/NC(=O)Cn2nnc(N)n2)c1C	Myeloid diff 2 active
CNC(=O)c1ccsc1NC(=O)CCS(=O)(=O)c1ccc(F)cc1	none
CC1CC(C)CN(C(=O)C2CCN(S(=O)(=O)N3CCC4(CC3)OCCO4)CC2)C1 (stereo not given)	none
Fc1ccc(OCCCn2ccnc2)cc1	none
O=c1c(Cl)c(Cl)cnn1Cc1nnc(-c2ccccc2Br)o1	M1 antag 94.0, Myeloid diff 2 inconclusive, M1 ag 85.7
